Test results taken from PubChem BioAssay (NCI).
This is part of a sample that, as a whole, favours compounds with a hit. Of some 83,000 tested, about 20% had one in any assay.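 Each cell line was grown in a 96-well plate and treated with one concentration of compound for 48 hours. Values below 10 were considered active.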 The source made the active and inactive calls.

Each compound was assayed on UACC-257 melanoma (assay: NCI-60 one-dose screen, 48 h (100 = growth as untreated, 0 = no growth, -100 = all killed)). Conditions: 10 µM.

Compound | growth
COc1ccc(N2N=C(c3ccc4c(c3)OCCO4)CC2c2cccc(NC(=O)CCCNS(=O)(=O)c3ccc(F)cc3)c2)cc1 (configuration not stated) | 88% (inactive)
COc1cc(/C=N/NC(=O)c2ccc3nc(-c4ccc(Cl)cc4)[nH]c3c2)cc(OC)c1OC | -47.7% (active)
O=C(N=Nc1c(O)[nH]c2ccc(Br)cc12)c1ccc2nc(-c3ccccc3)[nH]c2c1 | -19.9% (active)
COc1ccccc1[C@H]1C(C(=O)c2ccc(Cl)cc2)C2(N[C@@H]1c1ccccc1)C(=O)Nc1ccc(Cl)cc12 (some centres not stated) | 22.4% (inactive)
O=c1cc(-c2ccccc2)oc2cc(OCCCNCc3ccccc3)cc(O)c12 | -69.7% (active)
O=C1Nc2cc(-c3ccc(NC(=O)c4cccs4)cc3)ccc2/C1=C/c1ccc[nH]1 | 75.2% (inactive)
O=C(c1ccc(O)cc1)C1[C@H](c2ccc(Br)cc2)[C@@H](c2ccccc2)NC12C(=O)Nc1ccccc12 (some centres not stated) | 75.9% (inactive)
C=C1CCC2C3(C)COC(c4ccccc4F)OC3CCC2(C)C1C/C=C1/C(=O)OCC1O (configuration not stated) | -77.6% (active)
C=C1CCC2C3(C)COC(c4c(F)cccc4F)OC3CCC2(C)C1C/C=C1/C(=O)OCC1O (configuration not stated) | -46.8% (active)
COc1cccc(/C=C2\N=C(C)N(CCc3ccc(S(N)(=O)=O)cc3)C2=O)c1 | 101% (inactive)
C=C1CCC2C3(C)COC(c4cccc(F)c4)OC3CCC2(C)C1CC(O)C1=CCOC1=O (configuration not stated) | 72.7% (inactive)
Cn1cc(-c2cc(N)n3nc(-c4c[nH]c5ccc(Br)cc45)cc3n2)c2cccnc21 | -84.3% (active)
C=C1CCC2C3(C)COC(c4c(F)cccc4F)OC3CCC2(C)C1CC(O)C1=CCOC1=O (configuration not stated) | 74.1% (inactive)
Brc1ccc(/C=C/c2n(Cc3ccc4ccccc4c3)c3ccccc3[n+]2Cc2ccc3ccccc3c2)cc1 | -40.3% (active)
O=C(Nc1ccc(I)cc1)Nc1nc2ccc([N+](=O)[O-])cc2s1 | -91% (active)
O=C(N/N=C/c1ccc(B(O)O)o1)c1[nH]c2ccc(Br)cc2c1-c1ccccc1 | 63.4% (inactive)
CONC[C@]1(C)C=C2C(=O)[C@](C)(O)C3(CC3)C(C)=C2[C@H]1O | -27.2% (active)
O=C(Nc1cccc(-c2cn(-c3ccc4oc(=O)ccc4c3)nn2)c1)Nc1cc(C(F)(F)F)cc(C(F)(F)F)c1 | 50.2% (inactive)
CCCCCCCCCCCCCCCCCCCC(=O)NCCc1c[nH]c2ccc(OC(=O)CCCC(=O)OCCOOCCOOCCOOCCOOCCOOCCOOCCOOCCOOCCOOCCOOCCOOCCOC)cc12 | 92.5% (inactive)

Compound | growth
COc1ccc(/C(C)=N/N=C2C(=O)N(C)c3ccc(Br)cc32)cc1S(N)(=O)=O | 83.1% (inactive)
N#Cc1c(NC(=O)c2ccc(C(F)(F)F)cc2C(F)(F)F)sc2c1CCC(=O)C2 | -64.8% (active)
CNCc1cccc2c1OCCCCCC[C@@](C)(O)CC1(CC1)S(=O)(=O)c1ccc(cc1)-c1cnc(N)c(n1)C(=O)N2 | -75% (active)
COc1cc(OC(F)(F)F)ccc1C(=O)Nc1sc2c(c1C#N)CCC(=O)C2 | 98% (inactive)
Nc1n[nH]c2cccc(C#Cc3cccc(NC(=O)Nc4cc(C(F)(F)F)cc(C(F)(F)F)c4)c3)c12 | -57.3% (active)
N#Cc1c(-c2ccc(F)cc2)nc(SCc2ccc([N+](=O)[O-])cc2)nc1N1CCOCC1 | 54.2% (inactive)
CC1=N/C(=C\c2ccc(N(C)C)cc2)C(=O)N1CCc1ccc(S(N)(=O)=O)cc1 | 87.1% (inactive)
CN(CCF)c1ccc(/C=C/C(=O)c2ccc(N)cc2O)cc1 | 96.6% (inactive)
O=C(c1ccc(Cl)cc1)C1[C@H](c2ccccc2Br)[C@@H](c2ccccc2)NC12C(=O)Nc1ccccc12 (some centres not stated) | 33.8% (inactive)
O=C(Nc1cc(Cl)cc(Cl)c1)Nc1cc(Cl)cc(Cl)c1 | -29.7% (active)
O=C(c1ccc(O)cc1)C1[C@H](c2ccc(Br)cc2)[C@@H](c2ccccc2)NC12C(=O)Nc1ccc(Br)cc12 (some centres not stated) | 49.1% (inactive)
COc1ccccc1[C@H]1C(C(=O)c2ccc(O)cc2)C2(N[C@@H]1c1ccccc1)C(=O)Nc1ccc(Br)cc12 (some centres not stated) | 56.1% (inactive)
CN1CCN(c2ccc(C(=O)/C=C/c3ccc(C#N)cc3)cc2)CC1 | 90.4% (inactive)
CC(C)(C)Nc1nc2cc(Cl)c(Cl)cc2nc1S(C)(=O)=O | 70.6% (inactive)
COc1cc(/C=C/C(=O)c2cc(OC)c(OC)c(OC)c2)ccc1Oc1nc(Nc2ccc(F)cc2)nc(N(C)C)n1 | -30.5% (active)
C=C1CCC2C3(C)COC(c4cc(F)cc(F)c4)OC3CCC2(C)C1C/C=C1/C(=O)OCC1O (configuration not stated) | -85.4% (active)
Cc1cc(C(F)(F)F)ccc1C(=O)Nc1sc2c(c1C#N)CCC(=O)C2 | -39.5% (active)
N#Cc1c(Cl)nc(SCc2ccc(F)cc2)nc1-c1ccc(F)cc1 | 100% (inactive)
